Only some compounds are listed: those with a hit (about 7.5% of all), similar ones and a draw of the others.
ELG1 genotox = inducers of genotoxicity in HEK293T ELG1-luciferase cells; Potency, µM (top dose mostly 46 µM), inactives show at the highest dose activity change, positive = activation, usual class: activators; actives 1.3% (n = 330,000); HEK293T ELG1-luciferase reporter, luminescence, 16 h; note: % of control where 0% means no effect; nearly all actives have a fitted effect of over 60% in size
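ELG1-luciferase HEK293T cells, 2,000/well; compound pinned in; 16 hr, 37 °C, 5% CO2; ONE-Glo, 30 min RT; luminescence on CCD imager.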
NPC1 promoter act = NPC1 promoter activation | Huh7 NPC1 promoter luciferase reporter, 24 h | Potency, µM (doses to about 9.22 µM), without a hit: at the top dose activation, actives largely listed as activators | AID 485313 | actives 2.4% (n = 320,000); note: % of control where 0% means no effect; nearly all actives have a fitted effect of over 60% in size
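Huh7 cells stably carrying NPC1 promoter–luciferase, plated in Opti-MEM with 10% FBS for 2 h, were exposed to compound in DMSO for 24 h at 37 °C; luciferase reagent was added for 10 min and luminescence read.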
FLuc modulator = firefly luciferase modulation, counter-screen for miR-21 project; actives 6.9% (n = 360,000); Potency, µM (titrated, usually from 57.5 µM), for inactives: top-dose activity change, negative = inhibition, hits mostly inhibitors; purified FLuc, Km substrates, luminescence inhibition; P08659;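 note: plate controls were vehicle for no effect and reference inhibitor for full effect; nearly all actives have a fitted effect of over 55% in size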
Target sequence (P08659 whole entry, looked up): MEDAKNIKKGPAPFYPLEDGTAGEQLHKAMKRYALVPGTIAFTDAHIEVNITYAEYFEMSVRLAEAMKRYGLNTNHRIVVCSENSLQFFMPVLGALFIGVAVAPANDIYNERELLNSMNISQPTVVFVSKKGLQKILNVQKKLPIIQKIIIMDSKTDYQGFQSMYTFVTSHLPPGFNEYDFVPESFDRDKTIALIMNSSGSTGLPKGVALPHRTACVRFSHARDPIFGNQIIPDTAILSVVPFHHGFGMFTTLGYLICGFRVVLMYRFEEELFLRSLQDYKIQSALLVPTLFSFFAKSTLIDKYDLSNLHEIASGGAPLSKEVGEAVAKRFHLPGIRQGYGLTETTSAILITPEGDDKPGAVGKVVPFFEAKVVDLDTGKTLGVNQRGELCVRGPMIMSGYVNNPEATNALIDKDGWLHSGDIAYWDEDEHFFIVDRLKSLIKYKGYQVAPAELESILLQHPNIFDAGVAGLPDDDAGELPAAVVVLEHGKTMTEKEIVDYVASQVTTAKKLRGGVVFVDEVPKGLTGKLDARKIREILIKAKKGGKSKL
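Biochemical qHTS of compounds, final roughly 60 µM downward over six points, against 10 nM purified firefly luciferase using Km concentrations of substrates (10 uM D-luciferin, 10 uM ATP) in Tris acetate pH 7.5 buffer; luminescence output.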
SMN2 splice up = SMN2 splice variant enhancement; Potency, µM (top dose mostly 46.1 µM), without a hit: top-dose activity change, positive = activation, usual class: activators; actives 2.8% (n = 210,000); AID 1458; HEK293 SMN2-luciferase splicing reporter, luminescence, 30-36 h; note: % of control where 0% means no effect; nearly all actives have a fitted effect of over 55% in size
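HEK293 cells carry an SMN2 […]–luciferase reporter in which exon 7 inclusion puts luciferase in frame. Cells were plated 10-12 h before compound addition, then incubated 30-36 h at 37C. ONE-Glo luminescence was read; sodium butyrate at 4.5 mM final served as control.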
Rab9 promoter act = activators of Rab9 promoter; Huh7 Rab9 promoter-luciferase reporter, luminescence, 24 h; Potency, µM (doses to about 9.22 µM), for inactives: at the top dose activation, negative = inhibition, most hits filed as activators; actives 2.8% (n = 320,000); AID 485297; note: % of control where 0% means no effect; nearly all actives have a fitted effect of over 60% in size
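Huh7 cells stably carrying Rab9 promoter–luciferase reporter, plated 1500 cells/well, compound added after 2 h and incubated 24 h at 37 °C; luciferase luminescence then read after 10 min with detection reagent.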
Luc counter = Kinase-Glo luciferase inhibition (counter-screen). Kinase-Glo luciferase, ATP luminescence, 8 min. Potency, µM (series often up to 38.3 µM), inactives show at the highest dose activity change, negative = inhibition, most hits filed as inhibitors. AID 1379. actives 0.28% (n = 200,000). Q27757; note: % is set by controls: 0 for no effect and ±100 for the full control effect; nearly all actives have a fitted effect of over 60% in size
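Recombinant Kinase-Glo luciferase, 10 uM ATP (linear range), luciferin; imidazole pH 7.2 / KCl / MgCl2 / Tween / BSA buffer; 8 min RT; luminescence.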
Active calls of the source: *; ? = inconclusive; . = no result given; [ ] = dose if it differs, or a comment. Calls come from the whole dose curve; as a rule, active = well fitted curve in the direction sought with a large enough effect; inconclusive = small, poorly fitted or top-dose-only effect, or another doubt; inactive = no such curve, though single readings can be large; an effect the other way counts as inactive or inconclusive. Potency is the fitted concentration of half-maximal effect.

SMILES	ELG1 genotox	NPC1 promoter act	FLuc modulator	SMN2 splice up	Rab9 promoter act	Luc counter
CN(C)c1ccc(N=c2sc3ccccc3n2C)cc1	6.5µM*	?	6µM*	-5%	?	-6%
O=C(OCc1ccco1)c1ccc2c(c1)N(Cc1ccc([N+](=O)[O-])cc1)C(=O)c1ccccc1S2	.	.	-2%	.	.	.
Nc1ccccc1C(=O)NNc1c2ccccc2nc2ccccc12	5%	3%	19µM*	.	-7%	.
COc1ccc2c(Cl)c(C(=O)NCC3CCCO3)sc2c1Cl (stereo not given)	2%	4%	-9%	.	22%	2%
O=C(Nc1cccc(Cl)c1)c1ccncc1	4%	-4%	-13%	?	-4%	-3%
O=C(COC(=O)c1ccccc1O)NNC(=O)c1ccc(Br)cc1	-1%	-2%	-1%	.	-4%	.
CCCNc1ncnc2nc[nH]c12	-10%	-8%	-1%	-19%	-7%	3%
c1cncc(-c2nnc(-c3ccco3)o2)c1	?	-2%	0%	22%	-6%	-1%
CC(=O)c1c(C)[nH]c(C(=O)CSc2ccc(F)cc2)c1C	6%	?	13µM*	.	17%	.
Cc1ccc(/C=C2\SC(=S)N(CCCC(=O)N3CCOCC3)C2=O)cc1	-12%	-1%	21µM*	.	-18%	.
COC(=O)Cc1ccc(NC(=S)NC(C)(C)C)cc1	3%	5%	13µM*	8%	13%	4%
CCOC(=O)c1cc(-c2ccc(OC)cc2)n(CCC(=O)Nc2nc3ccc(OCC)cc3s2)c1C	.	.	5%	.	.	.
O=C(Nc1cccc([N+](=O)[O-])c1)c1[nH]ncc1Cl	?	3.2µM*	17µM*	11µM*	4µM*	-8%
COc1cccc(-c2cc3nc4c(c(N5CCC6(CC5)OCCO6)n3n2)CCC4)c1	-8%	-8%	27µM*	-8%	-1%	2%
O=c1c2oc3nc4c(cc3c2ncn1CCCc1ccccc1)CCCC4	14%	24%	24µM*	.	?	.
CCOc1ccc(-c2cc(CCCC(=O)NCCc3ccccc3)no2)cc1	?	10%	?	-30%	-2%	-1%
NC(=O)c1c(NC(=O)c2cccc(N3C(=O)CCC3=O)c2)sc2c1CCCCC2	15%	30%	0.95µM*	.	?	.
CCCCN(C)CCCNC(=O)Cn1ncc2c3ccccc3n(Cc3ccccc3)c2c1=O	.	.	-4%	1%	.	.
CCc1nnc(NS(=O)(=O)c2ccc(N=Cc3c(C)[nH]n(-c4ccc(Cl)cc4)c3=O)cc2)s1	4%	1%	-20%	-9%[1.84 µM]	3%	-8%
O=C(NNC(=S)NC1CCCCC1)c1cccs1	0%	9%	-12%	-38%	?	1%
CCOC(=O)c1ccc(CN(Cc2ccc(F)cc2)S(=O)(=O)c2ccc(F)c(C(=O)Nc3c(C)cccc3C)c2)cc1	.	.	-6%	.	.	.
O=C1c2nc3cc(-c4ccco4)[nH]n3c(=O)c2CN1C1CCCCC1	?	28%	2.4µM*	.	14%	.
Clc1ccc2nc(N3CCN(c4ccccc4)CC3)sc2c1	?	1.4µM*	0.6µM*	3.2µM*	0.89µM*	-2%
CCN(CC)S(=O)(=O)c1cc(C(=O)Nc2ccccc2[N+](=O)[O-])ccc1Cl	?	?	9.5µM*	-8%[1.84 µM]	?	-2%
COc1cccc(C(=O)Nc2ccc3nc(N4CCC(C)CC4)cc(C)c3c2)c1	.	.	-11%	-8%	.	.
SMILES	ELG1 genotox	NPC1 promoter act	FLuc modulator	SMN2 splice up	Rab9 promoter act	Luc counter
O=C(NC1CCCCCC1)c1ccc2c(=O)n3c(nc2c1)CCCCC3	3.5µM*	2.8µM*	8.5µM*	13µM*	2µM*	-7%
O=C(Nc1cccc(NC(=O)c2ccc(Br)o2)c1)c1ccccc1	-5%	13%	?	?	-2%	.
CC(C)C(NC(=O)C1CCCCC1)C(=O)Nc1ccc2c(c1)OCCO2 (stereo not given)	?	1.1µM*	6µM*	36%	2µM*	-8%
Cc1cccc(C)c1NC(=O)Cn1c(=O)cc(C)c2c(C)nn(-c3cccc(Cl)c3C)c21	.	.	-1%	.	.	.
Cc1cc(C)c(-n2c(SCc3nc4ccccc4s3)n[nH]c2=O)c(C)c1	-4%	-8%	3%	.	-1%	.
Cc1c(C(=O)Nc2ccc(Br)cc2F)sc2ncnc(N(C)C3CCCCC3)c12	.	.	-4%	.	.	.
CNC(=O)c1ccc(-c2ccc(F)cc2)s1	18µM*	?	9.5µM*	?	?	-9%
O=C(O)Cc1ccc(NC(=O)Nc2ccc3c(c2)OCO3)cc1	?	26%	9.5µM*	.	?	.
O=C(OCC(=O)N1CCc2ccccc21)c1cncc(Br)c1	-3%	2%	-15%	-5%	7%	1%
S=C(NCCc1ccccc1)Nc1ccc(Br)cc1	14%	20%	19µM*	20µM*	?	1%
Cc1ccc(C(=O)N2CCN(c3ccc(F)cc3)CC2)cc1NC(=O)c1nsc2ccccc12	.	.	-4%	.	.	.
O=C(O)C1CCCCC1C(=O)Nc1ccc2c(c1)OCCO2 (stereo not given)	7%	2%	-8%	-12%	3%	2%
Cc1cccc(-c2cc3nc4c(c(N5CCCC(O)C5)n3n2)CCC4)c1 (stereo not given)	-15%	0%	-17%	-22%	-3%	0%
O=C(Nc1sc2c(c1C(=O)NCc1ccco1)CCCC2)c1ccc2c(c1)OCO2	10µM*	0%	12µM*	?	?	5%
COCCn1c(C)cc(C(=O)CSc2ncn[nH]2)c1C	12%	4%	?	5.6µM*	29%	3%
COc1ccc(C(=O)NCC(=O)Nc2cccc(S(=O)(=O)N3CCCC3)c2)cc1	3%	.	.	.	.	.
c1ccc(Nc2nc(-c3ccccc3)nc3ccccc23)cc1	-7%	-1%	-9%	.	-4%	.
CC1CCN(S(=O)(=O)c2ccc(C(=O)Nc3nc4ccc(F)cc4s3)cc2)CC1	.	.	-3%	.	.	.
O=C(Cn1ncc2c([nH]c3ccccc32)c1=O)Nc1cccc(C(F)(F)F)c1	.	.	0%	.	.	.
Cc1ccc2nc(-c3ccc(NS(=O)(=O)c4ccccc4)cc3)sc2c1	7%	15%	13µM*	3%[1.84 µM]	13%	-4%
Cc1ccc(-n2ncc(C(=O)NCCc3ccsc3)c2C2CCN(C(=O)OC(C)(C)C)CC2)cc1C	.	.	0%	.	.	.
COc1cc(-c2csc(N3CCOCC3)n2)cc(OC)c1OC	6%	1%	-10%	9%	-1%	-2%
Clc1ccccc1CSc1nc2ccncc2[nH]1	18µM*	?	15µM*	13µM*	3.5µM*	?

Source: PubChem
